The source of these data is PubChem BioAssay (Tox21).

Assay [1] concerns the target Nuclear receptor subfamily 1 group I member 2 (Rattus norvegicus) (UniProt Q9R1A7). The assay can be described thus: Rat pregnane X receptor (rPXR) activation by small molecules, qHTS assay (AID 1346983). Note: nearly all actives have a fitted effect of over 20% in size. The settings on record: rPXR luciferase reporter cells, One-Glo luminescence, 24 h; max activation: active compounds read high. The gist of the method:
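Luminescent readout (One-Glo luciferase, 30 min room temperature) followed 24 hr compound treatment at 37 C of rPXR cells plated 2,000 per well and preincubated 5hr; qHTS format with compounds delivered in DMSO.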

The target of assay [2] is Nuclear receptor subfamily 1 group I member 2 (Homo sapiens) (UniProt O75469). The assay can be described thus: CYP3A4 induction through human pregnane X receptor (PXR) by small molecules, qHTS assay (AID 1346984). Note: nearly all actives have a fitted effect of over 40% in size. In short, it runs like this: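 Steps: seed DPX-2 cells, 5 hr at 37C; pin-transfer compounds; 24 hr at 37C; add Luciferin-IPA (3uM final), 3 hr at 37C; add One-Glo, 30 min RT; read luminescence.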

Assay [3] has the same target. The experiment in a line: Human pregnane X receptor (PXR) activation by small molecules, qHTS assay (AID 1346985). Note: nearly all actives have a fitted effect of over 40% in size. In short, it runs like this: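 DPX-2 cells (HepG2 co-transfected with a PXR response element and a CYP3A4-promoter luciferase construct) were seeded at 2,000 per well, rested 5 hr at 37C, then exposed to DMSO-dissolved compounds for 24 hr. Activation was read as luciferase luminescence.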

Several values for one entry are separate records, joined by “and”; a condition that tells them apart may be missing. Equal entries are not always repeated. Records with an inconclusive call do not appear. Values without a mark were called inactive. Activity calls are given as the source filed them. Calls come from the whole dose curve; as a rule, active = well fitted curve in the direction sought with a large enough effect in the repeat runs; inconclusive = weak or mixed curves; inactive = no such curve, though single readings can be large; an effect the other way counts as inactive or inconclusive.
% is set by controls: 0 for no effect and ±100 for the full control effect; potency is the fitted concentration of half-maximal effect.

Sequence of Nuclear receptor subfamily 1 group I member 2 (Rattus norvegicus) (Q9R1A7 whole entry, looked up): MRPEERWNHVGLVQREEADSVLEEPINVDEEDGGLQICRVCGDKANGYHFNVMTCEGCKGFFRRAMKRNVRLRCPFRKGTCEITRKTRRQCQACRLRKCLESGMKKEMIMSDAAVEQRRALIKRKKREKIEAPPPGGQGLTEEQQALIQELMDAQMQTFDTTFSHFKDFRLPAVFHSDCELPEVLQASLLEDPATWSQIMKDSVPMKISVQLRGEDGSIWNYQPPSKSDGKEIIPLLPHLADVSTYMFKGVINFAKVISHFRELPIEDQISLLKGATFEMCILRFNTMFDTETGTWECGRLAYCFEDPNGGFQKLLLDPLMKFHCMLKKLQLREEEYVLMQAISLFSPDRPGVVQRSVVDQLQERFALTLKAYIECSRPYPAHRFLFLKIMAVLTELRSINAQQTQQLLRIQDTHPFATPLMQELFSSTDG

Regarding `FC(F)(F)C(F)(F)C(F)(F)C(F)(F)C(F)(F)F`, the max activation in assay [1] was -2.03%. In addition, the Potency result in assay [2] and in assay [3] was “inactive” throughout.

On to `CC1CCCCN1CCCOC(=O)c1ccccc1` (stereo not given), for which, in assay [1], the max activation is -7.12%. Besides, the Potency result in assay [2] and in assay [3] was “inactive” each time.

`CC(C)c1ncc([N+](=O)[O-])n1C`: in assay [1], the max activation was -4.41%. Also, the Potency result in assay [2] and in assay [3] was “inactive” each time.

Take `CCC1OC(=O)C[C@@H](O)[C@H](C)[C@@H](O[C@@H]2O[C@H](C)C[C@H](N(C)C)[C@H]2O)[C@@H](CC=O)C[C@@H](C)C(=O)/C=C/[C@]2(C)OC2C1C` (stereo not given in full): the max activation in assay [1] was -4.15%. Moreover, the Potency result in assay [2] and in assay [3] was “inactive” in each case.

For `CN(C)CCC(O)(c1ccccc1)c1ccccc1Cl` (stereo not given), the max activation in assay [1] is 2.06%. In addition, the Potency in assay [2] was 12.6 µM (active); in assay [3], 15.8 µM (active).

As for `CCCCCCCCCCCC[n+]1ccc2ccccc2c1`, in assay [1], the max activation is -19.3%. Also, the Potency entry in assay [2] and in assay [3] was “inactive” in each case.

In the case of `O=C(O)COc1ccc(C(=O)c2cccs2)c(Cl)c1Cl`, the max activation in assay [1] was -1.39% and -4.28%. Further, the Potency entry in assay [2] and in assay [3] was “inactive” throughout.

Consider `C=C(Nc1ccc(OCC)cc1)Nc1ccc(OCC)cc1`, for which, in assay [1], the max activation is -1.1% and 0.608%. The Potency result in assay [2] and in assay [3] was “inactive” each time.

As for `CCN(CC)C(=O)[C@]1(c2ccccc2)C[C@@H]1CN`, in assay [1], the max activation is -2.63%. The Potency result in assay [2] and in assay [3] was “inactive” in each case.

For the molecule `CC1(C)S[C@@H]2[C@H](NC(=O)[C@@H](NC(=O)N3CCNC3=O)c3ccccc3)C(=O)N2[C@H]1C(=O)O`, the max activation in assay [1] was -1.76%. For the same molecule, the Potency entry in assay [2] and in assay [3] was “inactive” throughout.

Regarding `CCN(CC)CC#CCOC(=O)C(O)(c1ccccc1)C1CCCCC1` (stereo not given), in assay [1], the max activation was 13%. The results for the Potency in assay [2] and in assay [3] were 8.91 µM (active) and 17.8 µM (active), respectively.

Take `Oc1ccc(Cl)c2c1CCC2`: the max activation in assay [1] is 0.0185%. Moreover, the Potency result in assay [2] and in assay [3] was “inactive” each time.

In the case of `C/C(=C\C(=O)OCCCCCCCCC(=O)O)C[C@@H]1OC[C@H](C[C@@H]2O[C@H]2[C@@H](C)[C@H](C)O)[C@@H](O)[C@H]1O`, in assay [1], the max activation is -5.5%. Moreover, the Potency entry in assay [2] and in assay [3] was “inactive” throughout.

Consider `CC(=O)Oc1cc(C(F)(F)F)ccc1C(=O)O`, for which, in assay [1], the max activation is 2.94%. Moreover, the Potency entry in assay [2] and in assay [3] was “inactive” each time.

With `C=N[C@@H](C(=O)N[C@@H]1C(=O)N2[C@@H]1SC(C)(C)[C@@H]2C(=O)O)c1ccccc1`, the max activation in assay [1] is -2.74%. Besides, the Potency entry in assay [2] and in assay [3] was “inactive” throughout.

On to `Nc1cc(Cl)c(NC2=NCCN2)c(Cl)c1`, for which, in assay [1], the max activation was -1.9%. The Potency result in assay [2] and in assay [3] was “inactive” throughout.

Consider `O=C1C2CC3CC1CC(O)(C3)C2`, for which the max activation in assay [1] is -3.68%. The Potency entry in assay [2] and in assay [3] was “inactive” each time.

As to `CC(=O)OCC(=O)[C@@]1(O)CC[C@H]2[C@@H]3C[C@H](C)C4=CC(=O)C=C[C@]4(C)[C@H]3[C@@H](O)C[C@@]21C`, the Potency in assay [1] is 7.94 µM (active). For the same molecule, the Potency result in assay [2] and in assay [3] was “inactive” throughout.

Turning to `CCCCC[C@H](O)/C=C/[C@@H]1[C@@H](C/C=C\CCCC(=O)O)[C@@H](O)C[C@H]1O`, the max activation in assay [1] was -3.99% and -0.657%. For the same molecule, the Potency entry in assay [2] and in assay [3] was “inactive” in each case.

Regarding `CC1(C)C[C@@H]1C(=O)N/C(=C\CCCCSC[C@H](N)C(=O)O)C(=O)O`, in assay [1], the max activation was -4.56% and -1.17%. Besides, the Potency entry in assay [2] and in assay [3] was “inactive” each time.
